MsrA inhibitor – inhibits bovine methionine sulfoxide reductase A; purified bovine MsrA, absorbance read-out; AID 651718; inhibition, % at 15.5 µM; 360,000 compounds, 0.75% hits
EBNA-1 inhibitor – blocks EBNA-1 binding to DNA. EBNA-1 DNA binding, fluorescence polarization. inhibition, % at 14.8 µM. 300,000 compounds, 0.34% hits. AID 1950; in the data active means inhibition above about 28%
MsrA act – activates bovine MsrA enzyme; purified bovine MsrA, absorbance read-out; activation, % at 10.6 µM; 360,000 compounds, 0.3% hits; in the data active means activation above about 7.5%
PP5 primary – PP5 (human) phosphatase inhibition; purified PP5c, OMFP substrate fluorescence; inhibition, % at 6.7 µM; AID 1987; 320,000 compounds, 0.18% hits;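 active means inhibition above the campaign's mean inhibition across all tested compounds plus 3 SD, cut at about 9.5% in these data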
PP1 counter – counter-screen for PP5 inhibitors: inhibitors of human PP1-alpha; P62136; purified PP1alpha, OMFP fluorescence; inhibition, % at 6.7 µM; 320,000 compounds, 0.9% hits;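 active means inhibition above the mean inhibition of all tested compounds plus 3 SD, computed separately for each screening campaign, cut at about 15% in these data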
Target sequence (P62136 whole entry, looked up): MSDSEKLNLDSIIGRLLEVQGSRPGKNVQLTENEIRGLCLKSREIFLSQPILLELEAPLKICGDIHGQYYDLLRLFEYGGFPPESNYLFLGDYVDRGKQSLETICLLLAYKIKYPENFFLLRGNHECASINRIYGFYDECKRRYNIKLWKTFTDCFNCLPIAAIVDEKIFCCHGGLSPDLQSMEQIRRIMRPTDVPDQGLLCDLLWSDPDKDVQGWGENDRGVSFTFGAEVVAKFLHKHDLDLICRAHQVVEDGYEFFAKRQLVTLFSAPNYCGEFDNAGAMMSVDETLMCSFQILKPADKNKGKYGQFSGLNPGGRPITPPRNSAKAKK
ZTA DNA inh – ZTA (EBV) inhibition in EBNA-1 counter-screen; P03206; ZTA-DNA binding, fluorescence polarization; inhibition, % at 11 µM; 320,000 compounds, 0.15% hits; AID 2234; in the data active means inhibition above about 33%
Target sequence (P03206 whole entry, looked up): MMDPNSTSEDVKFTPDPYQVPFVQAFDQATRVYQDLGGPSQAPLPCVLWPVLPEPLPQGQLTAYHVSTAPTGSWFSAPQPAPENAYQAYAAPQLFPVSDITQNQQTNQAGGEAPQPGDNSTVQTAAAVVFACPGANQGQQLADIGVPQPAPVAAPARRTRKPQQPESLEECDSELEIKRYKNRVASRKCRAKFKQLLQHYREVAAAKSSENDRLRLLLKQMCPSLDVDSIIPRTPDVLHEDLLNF
MsrA conf – confirmation of bovine MsrA inhibitors. shares compounds with MsrA inhibitor. purified bovine MsrA, absorbance read-out. inhibition, % at 15.5 µM. 2,300 compounds, 41% hits;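 further: coupled to thioredoxin reductase with NADPH and selenocystamine and DMSO as substrate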
A number is an active result; - = inactive; . = no result shown. In the library only some 2.3% were active in any assay of this set; here they are far more common. Unless noted, no stated cut-off is given here; in the data, active means inhibition above about 4.5%; inactive means the rest.

SMILES	MsrA inhibitor	EBNA-1 inhibitor	MsrA act	PP5 primary	PP1 counter	ZTA DNA inh	MsrA conf
C/C(=N\Nc1ccc(C(F)(F)F)cc1[N+](=O)[O-])C1CC1	9.2	-	-	-	-	-	8.8
COc1ccc(NC(=O)C2C3C=CC4(O3)C2C(=O)N(CCN2CCCCC2)C4C(=O)NC2CCCC(C)C2C)cc1 (configuration not stated)	-	-	-	-	-	-	.
CCN1C(=O)[C@H]2[C@@H](c3ccc(Cl)cc3)N3C(=O)CN(CC4CC4)C(=O)[C@@]3(Cc3ccccc3)[C@H]2C1=O	-	-	-	-	-	-	.
COc1ccc(NS(=O)(=O)c2ccc(/C=C/C(=O)O)cc2)cc1S(=O)(=O)N1CCOCC1	-	-	-	-	-	-	.
COc1ccc(N2CCN(CCN3C(=O)c4ccccc4C3=O)CC2)cc1	-	-	-	-	-	-	.
Cc1nc2c(C(=O)NCCC(C)C)c[nH]n2c(=O)c1Cl	-	-	-	-	-	-	.
CCc1csc(CCNC(=O)C2CCC(=O)N(CCc3cccc(F)c3)C2)n1 (configuration not stated)	-	.	-	.	.	.	.
O=C(NCc1ccccc1)[C@@H]1CCCN1C(=O)[C@H]1CCCN1C(=O)c1ccc(F)c(C(F)(F)F)c1	-	.	.	.	.	.	.
COC(=O)c1ccc(CSc2nc3ccccc3s2)o1	-	-	-	-	-	-	.
N#CC(C#N)=C1NC(N)=C(C#N)C(c2ccccc2)=C1C#N	7.2	-	-	-	-	-	6.7
CN(C)c1oc(-c2cccs2)nc1C#N	4.9	-	-	-	-	-	-
C[n+]1ccccc1/C=C/c1ccc(C#N)cc1	6.5	-	-	-	-	-	5.6
O=C(Nc1cccc(C(=O)O)c1)/C(=C\C=C\c1ccccc1)NC(=O)c1ccccc1	8.4	-	-	-	-	-	5.5
CCN=C1NC(CCc2ccccc2)C(C(=O)OC)=C(C)N1Cc1ccccc1C(F)(F)F (configuration not stated)	-	.	.	.	.	.	.
Cc1c(O)ccc(C(=O)COc2ccccc2F)c1O	4.8	-	-	-	-	-	-
CCc1cc(=O)oc2c(C)c(O)c(CN3CCCCC3)cc12	5.4	-	-	-	-	-	-
O=C(N[C@H](C(=O)N1CCC[C@H]1C(=O)NCCc1ccccc1Cl)C1CCCCC1)c1ccc(Cl)c(Cl)c1	-	.	.	.	.	.	.
COc1cc(/C=N/Nc2ccc(S(N)(=O)=O)cc2[N+](=O)[O-])cc(OC)c1O	-	-	-	-	-	-	.
COc1ccc(OCC2CCNCC2)cc1	-	-	-	-	-	-	.
O=C(O)c1ccc(-c2nc3ccccc3s2)o1	5.2	-	-	-	-	-	-
CC(C)CCn1c(COc2ccccc2)nn(CCC#N)c1=S	-	-	-	-	-	-	.
N#Cc1ccc(OCCCN2CCC(C(O)(c3ccccc3)c3ccccc3)CC2)cc1	-	.	.	.	.	.	.
NS(=O)(=O)c1ccc(N/N=C/c2ccc[nH]2)c([N+](=O)[O-])c1	5.1	-	-	-	-	-	5.5
O=C(CSc1nc2ncccc2[nH]1)c1ccc(F)cc1	-	-	-	-	-	-	.
CCN(CC)c1ccc(C=Nc2cccnc2Cl)c(O)c1	5.5	-	-	-	-	-	6.6
SMILES	MsrA inhibitor	EBNA-1 inhibitor	MsrA act	PP5 primary	PP1 counter	ZTA DNA inh	MsrA conf
COc1ccc(-c2cc(=O)oc3cc(OCC(=O)NCC4CCC(C(=O)O)CC4)ccc23)cc1 (configuration not stated)	4.9	-	-	-	-	-	-
Cn1cnc([N+](=O)[O-])c1S(=O)(=O)Nc1ccccc1	15.6	.	-	.	.	.	8.1
Cc1ccc(Nc2ccc(C(F)(F)F)cc2[N+](=O)[O-])cc1	10.0	-	-	-	-	-	17.5
CCOc1ccc(S(=O)(=O)Nc2ncn[nH]2)cc1	-	-	-	-	-	-	.
Cc1c(NC(=O)C(C)C)cccc1-c1nc2ncccc2o1	-	-	-	-	-	-	.
CCN(CC)c1ccc(/C=N/NC(=O)CC(C)C)cc1	5.6	-	-	-	-	-	-
CN1c2ccccc2C(O)=C(C(=S)Nc2ccccc2)S1(=O)=O	5.3	-	-	-	-	-	6.1
CCOC(=O)C1CCCN(C(=O)c2cnn3c(C(F)(F)F)cc(-c4ccccc4)nc23)C1 (configuration not stated)	5.3	-	-	-	-	-	-
CNc1ncc(C(=O)c2ccc(F)cc2)s1	4.7	-	-	-	-	-	-
CC(C)(C)NC(=O)c1nn2c(C(F)(F)F)cc(-c3ccccc3)nc2c1Br	-	-	-	-	-	-	.
Cc1nc(N)sc1C(=O)N/N=C/c1cccnc1	5.8	-	-	-	-	-	-
COc1ccc(/C=C2\SC(=O)N(CCNC(=O)C3CSC4(C)CCC(=O)N34)C2=O)cc1 (configuration not stated)	6.4	-	-	-	-	-	-
COC(=O)c1[nH]c2cc(C)ccc2c1NC(=O)CN1CCN(c2ccccc2OC)CC1	-	-	-	-	-	-	.
C=CCOc1cccc(/C=C\c2nc(O)c([N+](=O)[O-])c(=O)[nH]2)c1	4.8	-	-	-	-	-	-
COc1ccc(C(=O)N/N=C/c2ccc3cccc(OCc4ccccc4)c3n2)cc1	-	-	-	-	-	-	.
CC(=O)N1CCc2cc(S(=O)(=O)NC(CC(C)C)C(=O)N3CCn4c3nc3ccccc34)ccc21 (configuration not stated)	-	-	-	-	-	-	.
Cc1cc(C)c2nc3sc(=Cc4ccc(-c5ccccc5C(=O)O)o4)c(=O)n3c2c1	-	.	-	.	.	.	.
Cc1c(C(=O)O)cccc1-c1ccc(C=O)o1	5.0	-	-	-	-	-	-
Cc1cccc(C(=O)Nc2cc(Cl)ccc2-n2cncn2)c1[N+](=O)[O-]	7.3	-	-	-	-	-	4.8
CS(=O)(=O)c1ccccc1C(=O)Nc1cc(Cl)ccc1-n1cncn1	-	-	-	-	-	-	.
N#CCCSc1nc(N2CCOCC2)c2c(c1C#N)CCCC2	18	-	-	-	-	-	15
Cn1c(SCc2ccc([N+](=O)[O-])cc2)nnc1-c1cccnc1	-	-	-	-	-	-	.
NNC(=O)COc1ccccc1F	-	-	-	-	-	-	.
CC12CCC(=O)N1C(C(=O)NCCN1C(=O)S/C(=C\c3ccc(OC(F)F)cc3)C1=O)CS2 (configuration not stated)	-	-	-	-	-	-	.
CCN(CC)c1ccc(/C=N/NC(=O)CNC(=O)c2ccccn2)cc1	6.0	-	-	-	-	-	-
COCCCNc1nc2ccccc2nc1NS(=O)(=O)c1cccs1	5.2	-	-	-	-	-	-

Compound activity (PubChem)
